About 4,300 (8.3%) of roughly 52,000 compounds were called active. The sample as a whole holds a higher share of actives than the screen did. Unmarked numbers belong to inactive results. No stated cut-off is given here; in the data, active means survival mostly below about 52% (no sharp cut-off); inactive means mostly above about 56%.

In this assay the test system is DeltatarO mutant. In words: growth inhibition of S. aureus wild type versus tarO mutant, primary screen, teichoic acid synthesis inhibitors, RN4220, OD600 (AID 463173). Conditions: OD600, 18 h, stronger effect = lower value, screened at 18.75 µg/mL (by protocol).
For the compound `COc1ccc(NC(=O)CCN2CCN(c3cccc(Cl)c3)CC2)cc1`, the survival was 67%.

On to `Cc1cc(C)c(NC(=O)CSc2nc3nccnc3c(=O)n2CCc2c[nH]c3ccccc23)c(C)c1`, for which the survival is 48%. The result for `Cc1cccc(-c2cc3nc4c(c(N5CCCC5)n3n2)CCCC4)c1` reads 123%; that for `O=C1CCCC/C1=N\Nc1ccc(N2CCCCC2)cc1`, 90%; that for `Cc1oc2c(cc(NS(=O)(=O)c3ccc(F)cc3)c3ccccc32)c1C(=O)OCc1ccccc1`, 54%.

On to `Cc1ccc(C)c(Nc2nc(-c3ccccc3)c3cc(Br)ccc3n2)c1`, for which the survival was 43% (active). Turning to `CCc1[nH]nc2c1C1(C(=O)Nc3ccc(Cl)cc31)C(C#N)=C(N)O2` (stereo unspecified), the survival was 78%.

Consider `Cc1ccc(N(Cc2cccs2)C(=O)c2ccc(Br)o2)cc1`, for which the survival was 73%.

With `O=C(Nc1nnc(S(=O)(=O)N2CCOCC2)s1)c1ccccc1Cl`, the survival is 79%. Take `N#CC1=C(N)c2ccccc2CC12CCCCC2`: the survival was 31% (active). As for `CCC(C(=O)Nc1cccc(C#N)c1)n1nc(-c2ccccc2)ccc1=O` (stereo unspecified), the figure is 40% (active); as for `CCOc1ccc(CCNC(=O)Cn2c(=O)c3cccn3c3ccc(F)cc32)cc1OCC`, 74%. For the compound `COc1ccc(-n2c(CNc3ccccc3Cl)nnc2SCC(N)=O)cc1`, the survival was 86%. The result for `CCOC(=O)c1ccc(Nc2nc3nonc3nc2Nc2cccc(C)c2C)cc1` reads -1% (active). On to `O=C(NCc1ccc(Cl)cc1)C1CCCN(C(=O)c2cnn(-c3ccc(F)cc3)c2-n2cccc2)C1` (stereo unspecified), for which the survival is 73%. Turning to `CC1(c2ccc(Cl)cc2)CC(C)(C)N(C(=O)c2ccccc2)c2ccccc21` (stereo unspecified), the survival was -4% (active). As for `CCn1c(O)c(/C=C/c2nc3ccccc3n2CC)sc1=S`, the figure is 78%.

`CN(C)S(=O)(=O)c1ccc(S(=O)(=O)N(Cc2ccccc2F)C2CC2)cc1`: the survival was 91%. As to `CCC(=O)Nc1nnc(S(=O)(=O)N2CCCCCC2)s1`, the survival was 89%.

Consider `COc1ccc(C2=C(N3CCN(c4cc(C)ccc4C)CC3)c3ccccc3C2=O)cc1`, for which the survival was 28% (active). As for `Cn1c(C(=O)NCc2ccccc2Cl)cc2sc(Cl)cc21`, the figure is 64%; as for `Cc1nc(-c2ccc(S(=O)(=O)NCc3ccc(N(C)C)cc3)cc2)co1`, 83%. The result for `COc1ccccc1OCCCn1c(C2CC(=O)N(c3ccccc3Cl)C2)nc2ccccc21` (stereo unspecified) reads 75%; that for `CCOC(=O)c1c(Nc2ccccc2)nnc(-c2ccccc2)c1-c1ccccc1`, 6% (active). As for `COc1ccc(Nc2nc3c(S(=O)(=O)c4ccccc4)nnn3c3ccc(Cl)cc23)cc1OC`, the figure is 117%. As for `CCOC(=O)N1CCc2c(sc(NCc3ccc(N(C)C)cc3)c2C(=O)Nc2ccc(OC)cc2)C1`, the survival was 77%. Take `CC1=C(C(=O)Nc2ccccc2)C(c2cccnc2)n2nc(SCc3ccccc3Cl)nc2N1` (stereo unspecified): the survival was 179%.

Consider `O=C(Nc1ccc(OC(F)(F)F)cc1)NC1COc2ccccc2C1` (stereo unspecified), for which the survival is 0% (active). As for `CC(=O)Nc1ccc(Nc2ncnc3sc4c(c23)CCCC4)cc1`, the figure is 76%; as for `COc1cc(OC)c(OC)cc1CNCCSc1nnnn1-c1ccccc1`, 61%. In the case of `COc1ccc2c(c1)-c1nc(NC(=O)c3cc(Cl)ccc3OC)sc1CC2`, the survival was 69%. For `COc1cccc(CNC(=O)CSc2nc3ccccc3nc2Cc2ccc(C)cc2)c1OC`, the survival was 74%. The result for `Cc1cccc(Cn2nnc3c(=O)[nH]c(C4CCN(C(=O)c5ccccc5F)CC4)nc32)c1` reads 46%. In the case of `CC(=O)c1ccc(NC(=O)c2cccc(NC(=O)N3CCSc4ncccc43)c2)cc1`, the survival was 79%. The result for `Cc1sc(-n2cccc2)c(C(C)NC(=O)Nc2ccccc2Cl)c1C` (stereo unspecified) reads 61%. The result for `CCOC(=O)c1cnc2c(ccc3ccccc32)c1Nc1cccc(C(F)(F)F)c1` reads 36% (active). As for `CNC(=O)COc1ccc(NC(=O)CCn2nc(-c3ccc(C)cc3)c3ccccc3c2=O)cc1`, the figure is 73%; as for `Cc1ccc(C)c(N2CCN(C(=O)C3CCN(C(=O)c4cc5sccc5n4C)CC3)CC2)c1`, 54%; as for `Cc1ccc(CNC(=O)c2ccc3c(c2)N(Cc2cccc(C)c2)C(=O)CS3)cc1`, 46% (active). Regarding `CCOc1ccc(OCC)c(Nc2nc3ccc(C(=O)c4ccccc4)cc3n3cnnc23)c1`, the survival is 77%. In the case of `CCC(=O)C1=C(c2cccc([N+](=O)[O-])c2)N(C(=O)CC)n2c(nnc2-c2ccccc2)S1`, the survival was 8% (active). For `Cc1nn2c(=O)cc(COC(=O)COc3ccc(F)cc3)nc2s1`, the survival was 94%. Consider `COc1cccc(Cn2c(Oc3cc(C)cc(C)c3)nc3c2c(=O)n(C)c(=O)n3C)c1`, for which the survival was 31% (active). With `Cc1cccc(C)c1Nc1c(-c2ccccn2)nc2c(C)cccn12`, the survival was 51%. The result for `Cc1ccc2c(c1)c(=O)c(C(=O)c1ccc3c(c1)OCO3)cn2Cc1cccc(F)c1` reads 66%; that for `Cn1c(SCC(=O)Nc2ccccc2F)nc2c([nH]c3ccccc32)c1=O`, 115%; that for `COc1ccc(CNC(=O)c2ccc3c(c2)CCN3S(=O)(=O)c2ccc(C)cc2)cc1`, 55%. For `COc1ccc(CNC(=O)c2cc(-c3ccc(OC)cc3)nc3n[nH]c(-c4cccc([N+](=O)[O-])c4)c23)cc1`, the survival is 68%. As for `Cc1ccc2nc(-c3ccc(NC(=O)COc4ccc(Cl)c(C)c4)cc3)sc2c1`, the figure is 74%; as for `CCc1ccc(Cn2nnc3c(=O)[nH]c(C4CCCN(C(=O)c5cccc(Cl)c5)C4)nc32)cc1` (stereo unspecified), 74%; as for `OC(COc1ccc(Cl)cc1Cl)CN1CCCCC1` (stereo unspecified), 70%.

As for `O=C(NCc1cccc(Br)c1)C1CCN(C(=O)c2sccc2-n2cccc2)CC1`, the survival is 66%.

Take `CCCN1C(=O)c2ccccc2NC1c1cc(OC)c(OC)c(OC)c1` (stereo unspecified): the survival was 96%. With `Cc1ccc(CNC(=O)CCCn2c(=O)[nH]c3ccc(Br)cc3c2=O)cc1`, the survival is 87%.

For the compound `CCN(CC)S(=O)(=O)c1cccc2nsnc12`, the survival is 79%. As for `Cc1c(C(=O)N(Cc2cccc(F)c2)C2CCS(=O)(=O)C2)oc2cc(Br)ccc12` (stereo unspecified), the figure is 63%; as for `CC(CN)(NS(=O)(=O)c1ccccc1)c1ccccc1` (stereo unspecified), 84%; as for `COc1cc(OC)c(NC(=O)N2CCC(CN3CCCC3)CC2)cc1Cl`, 84%. `O=C(NCCCN=C1NS(=O)(=O)c2ccccc21)c1ccncc1`: the survival was 85%.

`O=C(COc1ccc(F)cc1)NCc1ccc2c(c1)CCN2C(=O)c1ccccc1`: the survival was 81%. As for `Cc1cc(=O)n2nc(N3CCC(C(=O)Nc4ccc(Br)cc4F)CC3)sc2n1`, the figure is 94%; as for `COc1ccc(-c2nsc(NC(=O)c3oc4cc(C)c(C)cc4c3C)n2)cc1`, 67%. As for `COc1ccccc1NC(=O)C1=C(C)Nc2ncnn2C1c1cccn1C` (stereo unspecified), the figure is 8% (active). As for `COc1ccc(CNC(=O)CCc2c(C)c3cc4c(C)c(C)oc4cc3oc2=O)cc1OC`, the figure is 104%. For `CCOC(=O)c1ccc(NC(=O)c2csc3c2CCCCC3)cc1`, the survival is 39% (active).

For `Cc1c(NC(=O)c2cc(-c3ccccc3O)on2)c(=O)n(-c2ccccc2)n1C`, the survival was 51% (active).

Source of the values: PubChem BioAssay AID463173 (ICCB-Longwood Screening Facility, Harvard Medical School, 2010).
